PubChem BioAssay (NCI)
The panel holds about 79,000 compounds, 15% with a hit somewhere; the sample as a whole holds those more often. Unmarked numbers belong to inactive results. Activity calls are given as the source filed them. Cut-off read from the data, not from the text of the source: active = growth inhibition above about 70%; inactive = the rest.

Assays:
[1] = NCI Yeast Anticancer Drug Screen. Data for the rad50 strain (AID 155);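 note: 0% = growth of vehicle-only cultures of the same strain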; details: S. cerevisiae rad50 strain growth inhibition, hits give high values
Outline: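 Relative growth inhibition (compound vs vehicle) was measured in yeast with a defined repair-gene alteration.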

[2] = NCI Yeast Anticancer Drug Screen. Data for the mec2-1 strain (AID 157); details: S. cerevisiae mec2-1 strain, hits give high values
Outline: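 Test agents were screened against the mec2-1 yeast strain, with defined DNA repair or cell cycle alteration. Growth was scored as inhibition against vehicle-only controls.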

[3] = NCI Yeast Anticancer Drug Screen. Data for the sgs1 mgt1 strain (AID 161);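 note: 0% = growth of cultures given vehicle only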; details: S. cerevisiae sgs1 mgt1 strain, hits give high values
Outline: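 Inhibition of yeast growth, normalised to vehicle-treated controls, is reported for a strain bearing genetic alterations in DNA damage repair.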

[4] = NCI Yeast Anticancer Drug Screen. Data for the cln2 rad14 strain (AID 165);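 note: 0% = growth equal to vehicle treated cultures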; details: S. cerevisiae cln2 rad14 strain, hits give high values
Outline: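 Growth of compound-exposed yeast (cln2 rad14 genotype) measured and expressed as inhibition relative to vehicle.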

[5] = NCI Yeast Anticancer Drug Screen. Data for the bub3 strain (AID 167); details: S. cerevisiae bub3 mutant strain, hits give high values
Outline: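 Screening used yeast with an engineered genetic alteration affecting cell cycle control. Compound-exposed cultures were compared with vehicle cultures, and reduced growth was taken as inhibition.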

[6] = NCI Yeast Anticancer Drug Screen. Data for the mlh1 rad18 strain (AID 175); details: S. cerevisiae mlh1 rad18 strain growth inhibition, hits give high values
Outline: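 In this whole-cell yeast screen, a strain with altered DNA damage repair is challenged with compound, and its growth is measured against matched vehicle-treated controls.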

[7] = at 5.0 µM (retest, dose inferred, filed as 0.5)
[8] = at 50.0 µM (retest, dose inferred, filed as 5.0)

Compound	growth inhibition [1, 7]	growth inhibition [1, 8]	growth inhibition ([1]; at 50.0 µM)	growth inhibition [2, 7]	growth inhibition [2, 8]	growth inhibition ([2]; at 50.0 µM)	growth inhibition [3, 7]	growth inhibition [3, 8]	growth inhibition ([3]; at 50.0 µM)	growth inhibition [4, 7]	growth inhibition [4, 8]	growth inhibition ([4]; at 50.0 µM)	growth inhibition [5, 7]	growth inhibition [5, 8]	growth inhibition ([5]; at 50.0 µM)	growth inhibition [6, 7]	growth inhibition [6, 8]	growth inhibition ([6]; at 50.0 µM)
CCN(CC)CCCNc1ccc([N+](=O)[O-])c2nc3ccc(OC)cc3c(N)c12	-13%	62%	44.2%	-20%	27%	-5.3%	-7%	44%	79.2% (active)	2%	31%	19.6%	-11%	54%	13.6%	-39%	74% (active)	62%
COc1cc2c(c(OC)c1OC)-c1ccc(=O)c(OC)cc1[C@@H](N)CC2	25%	22%	-5.6%	22%	16%	-26.4%	22%	21%	-12.5%	24%	32%	-15.4%	25%	19%	-5.1%	29%	26%	-49.5%
CSCCOC(=O)c1cc(NC(=S)c2ccoc2C)ccc1Cl	13%	78% (active)	82.5% (active)	-8%	78% (active)	68.9%	10%	85% (active)	66.4%	14%	83% (active)	67%	17%	88% (active)	73.9% (active)	-7%	85% (active)	63%
CCn1c(C)cc(=O)n1-c1ccc([N+](=O)[O-])cc1	-160%	-148%	51.1%	-45%	-50%	17.4%	-60%	-48%	25.4%	-64%	-69%	24%	-71%	-78%	50.1%	-146%	-110%	68.9%
CC1CCC(C(C)C2C(O)CC3C4CCC5CC(O)CCC5(C)C4CCC32C)NC1 (configuration not stated)	3%	98% (active)	91.8% (active)	1%	96% (active)	82.2% (active)	6%	97% (active)	93.2% (active)	-4%	96% (active)	90% (active)	2%	95% (active)	90% (active)	4%	97% (active)	92.9% (active)
C(=N\NC1=NCCN1)/c1ccc(-c2cn3cc(/C=N/NC4=NCCN4)ccc3n2)cc1	99% (active)	99% (active)	99.1% (active)	100% (active)	99% (active)	97.8% (active)	99% (active)	100% (active)	99.3% (active)	92% (active)	98% (active)	98.1% (active)	98% (active)	99% (active)	99.3% (active)	99% (active)	99% (active)	99.4% (active)
Cc1ccc2[nH]c3c(c2c1)[n+]([O-])c1ccccc1[n+]3[O-]	5%	16%	-17.4%	3%	-4%	35.5%	-8%	-13%	5.8%	-4%	-7%	-22.5%	-8%	-6%	37.3%	-6%	7%	-0.5%
Cn1ncc2c(NCc3ccc(Cl)cc3)nc(Cl)nc21	7%	97% (active)	98.2% (active)	-1%	98% (active)	96.5% (active)	8%	97% (active)	98% (active)	2%	95% (active)	99.2% (active)	2%	97% (active)	98.9% (active)	0%	97% (active)	98.5% (active)
O=c1c2ccccc2sc2cccc(NCCCN3CCN(CCCNc4cccc5sc6ccccc6c(=O)c45)CC3)c12	-1%	4%	28.4%	-2%	-3%	-10.7%	4%	13%	3.3%	-3%	-6%	46%	-2%	-5%	-9.1%	-3%	-65%	0.6%
CCOC(=O)/C=C(\CC(=O)OCC)C(=O)OCC	-3%	3%	99.5% (active)	-1%	-8%	99.7% (active)	-1%	5%	99.2% (active)	-3%	-6%	13.4%	4%	25%	99.5% (active)	-3%	-2%	99.3% (active)
COc1ccc2ccccc2c1-c1c(O)ccc2ccccc12	0%	80% (active)	93.5% (active)	-5%	71% (active)	95.8% (active)	-2%	63%	97.2% (active)	-5%	72% (active)	93.3% (active)	-6%	64%	97.9% (active)	-8%	78% (active)	96% (active)
CCc1ccc(C)nc1	-1%	-3%	20.9%	1%	-1%	1.05%	3%	0%	1.1%	0%	3%	0.85%	-2%	-5%	98.7% (active)	1%	-2%	-1.05%
Cn1c(=S)sc2nc3ccccc3n2c1=S	49%	96% (active)	82.3% (active)	12%	97% (active)	97% (active)	37%	98% (active)	92.2% (active)	18%	98% (active)	90% (active)	14%	98% (active)	87.4% (active)	54%	97% (active)	97.9% (active)
COc1cc(NCC(C#N)C#N)ccc1N=Nc1ccc(Cl)cc1	-5%	58%	86.2% (active)	-2%	67%	70.8% (active)	4%	72% (active)	85.3% (active)	-7%	46%	76.8% (active)	-23%	87% (active)	79.5% (active)	-37%	81% (active)	82.7% (active)
ClC1(Cl)C(Cl)(Cl)C12c1ccccc1-c1ccccc12	14%	94% (active)	98.6% (active)	-26%	97% (active)	98.8% (active)	15%	98% (active)	99% (active)	2%	95% (active)	86.8% (active)	28%	95% (active)	98% (active)	29%	96% (active)	98.6% (active)
N#CC1=C(C#N)Sc2nc3cc(Cl)ccc3nc2S1	17%	99% (active)	68.7%	24%	99% (active)	91.1% (active)	30%	98% (active)	77.9% (active)	25%	99% (active)	20.6%	19%	98% (active)	41.9%	29%	99% (active)	94.8% (active)
Cc1cccc(C[N+](C)(C)CCCO)c1C	1%	1%	-6.15%	4%	0%	-24.6%	3%	1%	-0.35%	2%	1%	46.1%	0%	1%	-1.9%	0%	-3%	-4.7%
COc1ccccc1NC(=O)c1ccccc1F	-154%	41%	-2.5%	-47%	-41%	10.7%	-61%	-17%	0.2%	-60%	-72%	4.65%	-70%	9%	-3.5%	-147%	-43%	-9.6%
CCSC1(SCC)C(=O)OC2=C(CCCC2)C1N1CCOCC1 (configuration not stated)	1%	21%	34.1%	2%	12%	14.2%	0%	18%	0.35%	-2%	31%	34.9%	-4%	11%	13.3%	-1%	24%	15.6%
